Assays:
Conditions in all cases: Compound Concentration (nM):1000
HIPK2 = tested on: HIPK2
HIPK3 = tested on: HIPK3
HIPK4 = tested on: HIPK4
HPK1 = tested on: T1, HPK1
T1 construct: gene MAP4K1

HUNK = tested on: HUNK
ICK = tested on: ICK
IGF1R = tested on: IGF1R
IKK-alpha = tested on: T2, IKK-alpha
T2 construct: gene CHUK

IKK-beta = tested on: T3, IKK-beta
T3 construct: gene IKBKB

IKK-epsilon = tested on: T4, IKK-epsilon
T4 construct: gene IKBKE
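Further: KINOMEscan scanMAX binding as percent activity remaining versus control; lower means stronger binding.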

SMILES | Percent Control (HIPK2) | Percent Control (HIPK3) | Percent Control (HIPK4) | Percent Control (HPK1) | Percent Control (HUNK) | Percent Control (ICK) | Percent Control (IGF1R) | Percent Control (IKK-alpha) | Percent Control (IKK-beta) | Percent Control (IKK-epsilon)
COC(=O)Nc1nc2ccc(Oc3ccc(NC(=O)Nc4cc(C(F)(F)F)ccc4F)cc3)cc2s1.Cl [GW693917A] | 88% | 94% | 10% | 51% | 100% | 78% | 100% | 86% | 100% | 71%
COc1ccc2c(-c3ccnc(Nc4cccc(OC(F)(F)F)c4)n3)cnn2n1 [GW810372X] | 0% | 2.3% | 29% | 83% | 88% | 24% | 100% | 83% | 100% | 62%
Cl.O=C(O[C@H]1CN[C@H](C#Cc2cc3ncnc(Nc4ccc5c(cnn5Cc5ccccc5)c4)c3s2)C1)N1CCOCC1 [GSK200398A] | 77% | 92% | 92% | 100% | 100% | 96% | 97% | 100% | 100% | 100%
O=C(Nc1n[nH]c2nc(-c3ccc(O)cc3)c(Br)cc12)C1CC1 [SB-725317] | 36% | 30% | 100% | 86% | 100% | 1% | 100% | 100% | 100% | 84%
COc1ccccc1-c1cc(/C=C2\C(=O)Nc3ncc(Br)cc32)cc(Br)c1O [GW442130X] | 100% | 100% | 92% | 99% | 69% | 81% | 100% | 100% | 100% | 100%
COc1cc(C=NNc2ncnc3c2cnn3-c2ccccc2)ccc1O [GW513184X] | 91% | 75% | 67% | 100% | 58% | 91% | 100% | 100% | 100% | 100%
C/C(Nc1ccc(S(N)(=O)=O)cc1)=C1/C(=O)Nc2ccccc21 [GW335962X] | 93% | 97% | 84% | 100% | 100% | 92% | 95% | 92% | 100% | 63%
C[C@@H](Oc1cc(-n2cnc3ccc(OC4CCN(C)CC4)cc32)sc1C(N)=O)c1ccccc1Cl [GSK579289A] | 81% | 76% | 15% | 58% | 73% | 96% | 69% | 99% | 100% | 76%
CN1CCN(C(=O)c2ccc(NC(=O)Nc3ccc(N(C)c4ccnc(Nc5ccc(CS(C)(=O)=O)cc5)n4)cc3)cc2)CC1.Cl [GW830263A] | 77% | 71% | 74% | 2.6% | 35% | 44% | 100% | 90% | 70% | 38%
COc1cc2ncn(-c3cc(O[C@H](C)c4ccccc4Cl)c(C(N)=O)s3)c2cc1OC [GSK237701A] | 84% | 93% | 99% | 26% | 100% | 91% | 97% | 83% | 92% | 81%
Cc1cc(O)cc(C)c1/C=C/c1cncc(C(N)=O)c1 [GW435821X] | 98% | 100% | 100% | 100% | 100% | 100% | 100% | 100% | 100% | 90%
CC1=C(C(=O)Nc2ccc3[nH]ncc3c2)C(c2ccc(Cl)c(Cl)c2)CC(=O)N1 (centres unmarked) [GSK299115A] | 92% | 83% | 100% | 100% | 80% | 83% | 93% | 81% | 76% | 100%
NS(=O)(=O)c1ccc(N/N=C2\C(=O)Nc3ccc(Cl)cc32)cc1 [GW280670X] | 100% | 90% | 100% | 88% | 100% | 94% | 100% | 100% | 100% | 72%
CN(C)CCNC(=O)Nc1ccc(N(C)c2ccnc(Nc3ccc(CS(C)(=O)=O)cc3)n2)cc1.Cl [GW830900A] | 94% | 81% | 85% | 30% | 55% | 70% | 100% | 100% | 97% | 100%

Source: publication PMC7826789 (International Journal of Molecular Sciences, 2021)
